Compound activity as filed in PubChem.
Shown are actives, neighbours in structure and some others; about 2.4% of the full set was active somewhere.
M1 PAM parental: counter-screen for M1 PAMs: effect in parental CHO-K1 cells | ATP EC20, Fluo-8 calcium fluorescence; 0% at ATP EC20, 100% at ATP max | activation, % at 3 µM | 0.02% of 360,000 active | AID 602247;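 active = activation above the run cutoff, the mean activation of all test compounds plus 3 SD, cut at about 40% in these data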;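 note: peak over basal fluorescence ratio in a 140 s read after ATP addition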
CHO-K1 Ca antag: counter-screen for M1 antagonists: effect in parental CHO-K1 cells; inhibition, % at 3 µM; ATP-induced calcium, Fluo-8 fluorescence; AID 602250; 0.6% of 360,000 active;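 active = inhibition above a per-plate cutoff, the plate's mean sample inhibition plus 3 SD, cut at about 24% in these data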;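 note: 0% = DMSO plus EC80 ATP and 100% = DMSO alone without ATP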
CHO-K1 Ca ag: nonselective activator or artifact in parental CHO-K1 cells. Fluo-8 calcium fluorescence; scaled to maximal ATP response, vehicle zero. activation, % at 3 µM. 0.48% of 360,000 active. AID 602248; in the data active = activation above about 15%;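 note: untransfected CHO-K1 host cells lacking M1 receptor as counterscreen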
CHRM1 PAM: potentiates human M1 receptor response to acetylcholine; P11229; CHO-K1 hM1, Fluo-8 calcium fluorescence, ACh EC20; 0% = ACh EC20, 100% = maximal ACh; activation, % at 3 µM; 0.088% of 360,000 active; AID 588819; in the data active = activation above about 19%, passing the limit was not always enough
Target sequence (P11229 whole entry, looked up): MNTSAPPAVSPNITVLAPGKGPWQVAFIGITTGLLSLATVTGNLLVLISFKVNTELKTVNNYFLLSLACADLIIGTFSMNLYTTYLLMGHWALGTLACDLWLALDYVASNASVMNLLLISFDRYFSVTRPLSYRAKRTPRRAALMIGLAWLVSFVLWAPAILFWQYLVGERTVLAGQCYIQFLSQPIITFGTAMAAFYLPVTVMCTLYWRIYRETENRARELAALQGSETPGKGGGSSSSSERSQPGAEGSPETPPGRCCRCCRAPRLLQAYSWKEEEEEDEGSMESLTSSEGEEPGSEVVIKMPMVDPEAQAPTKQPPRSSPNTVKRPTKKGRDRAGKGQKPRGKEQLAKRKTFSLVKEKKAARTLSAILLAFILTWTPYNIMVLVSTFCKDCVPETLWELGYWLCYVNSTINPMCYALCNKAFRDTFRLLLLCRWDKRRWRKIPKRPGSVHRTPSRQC
M1 antag: human CHRM1 antagonism | AID 588852 | CHO-K1 hM1, Fluo-8 calcium fluorescence, ACh EC80 antagonist | inhibition, % at 3 µM | 1.3% of 360,000 active;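 active = percent inhibition above its own plate's cutoff, namely the mean of that plate's compound wells plus 3 SD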;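 note: peak over basal fluorescence ratio during 140 s after agonist addition; 0% = ACh EC80 plus DMSO and 100% = DMSO alone without agonist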
M1 ag: agonists of human M1 muscarinic receptor | P11229 | CHO-K1 hM1, Fluo-8 calcium fluorescence, agonist mode; 0% DMSO, 100% acetylcholine EC100 | activation, % at 3 µM | 0.33% of 360,000 active | AID 588814;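 active = activation above the run's mean compound activation plus 3 SD, cut at about 16% in these data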;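 note: peak over basal fluorescence ratio within a 140 s kinetic read after compound addition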
An asterisk follows results filed as active.

SMILES	M1 PAM parental	CHO-K1 Ca antag	CHO-K1 Ca ag	CHRM1 PAM	M1 antag	M1 ag
COc1ccc(-c2cc(C(=O)N(C)Cc3nc4ccccc4c(=O)[nH]3)c3ccccc3n2)cc1OC	12	-5	5	-12	33*	0
Cc1ccc(CN2CCC[C@]3(N[C@H](c4ccccc4)[C@@H]4C(=O)N(Cc5ccccc5)C(=O)[C@@H]43)C2=O)cc1	-15	29*	1	-3	3	-5
Cc1cc(C)nc(N/N=C/c2cn[nH]c2-c2ccccc2)n1	14	-5	6	4	-5	-2
Cc1c(N=CN2CCOCC2)c(=O)n(C)c(=O)n1C	3	1	17*	6	-7	0
CC(C)N(C)C(=O)c1ccc(OC2CCN(CCc3ccccc3)CC2)cc1	15	-9	3	-1	-10	-5
COC(=O)c1ccc(S(=O)(=O)NCc2ccco2)o1	10	-9	1	-2	-1	-4
O=c1cc2c(nn1Cc1cccc(Cl)c1)-c1ccccc1CC2	1	47*	3	-8	-13	-5
COc1ccc2c(c1)C1NC(=S)NC(C)(O2)C1C(=O)Nc1ccc(C)cc1C (stereo unspecified)	7	0	1	12	-9	-1
CCCCN(CCCC)CCNC(=O)CN1C(=O)CSc2ccc(S(=O)(=O)N3CCOCC3)cc21	7	-13	0	-24	87*	-6
O=C1CC(N2CCN(C/C=C/c3ccccc3)CC2)C(=O)N1CCc1ccccc1 (stereo unspecified)	0	-2	16*	-25	9	-3
CSc1ccccc1C(=O)Nc1cccc(N(C)S(C)(=O)=O)c1	1	-4	0	-5	15	-3
C#CC[N+]1(CC#Cc2ccccc2)CCOCC1	-5	16	-1	9	-21	-6
O=C(CN1CCN(Cc2ccccc2Cl)CC1)N/N=C/C=C/c1ccccc1[N+](=O)[O-]	-12	27*	1	-9	16	-7
COCCN(C(=O)CCl)C(C(=O)NC1CCCCC1)c1ccccc1C (stereo unspecified)	-8	14	0	6	-9	-7
Cc1ccc(-c2nc3ncccc3o2)cc1NC(=O)c1cccs1	-14	26*	0	5	-9	-5
Cc1cc(OCC(=O)Nc2ccc(N3CCCC3)cc2)cc(C)c1Cl	5	-8	0	-22	58*	-5
Fc1ccc(NC(=S)Nc2ccc(F)c(Cl)c2)cc1Cl	3	28*	10	-12	24*	6
CC1CCC(NC(=O)C2CCN(S(=O)(=O)c3ccc4nc5c(c(C(=O)O)c4c3)CC(C)CC5)CC2)CC1 (stereo unspecified)	3	-3	0	11	-12	-3
CSc1cccc(NC(=O)Nc2ccc(Cl)cc2)c1	-3	26*	12	-11	19	3
O=C(CCN1C(=O)S/C(=C/c2ccccc2)C1=O)Nc1ccc(C(=O)O)c(O)c1	20	-7	0	3	-5	-4
C(=NN=C1c2ccccc2-c2ccccc21)c1c[nH]c2ccccc12	11	-6	1	7	-13	0
O=C(COc1ccc(Nc2ccccc2)cc1)Nc1ccncc1	-18	9	15*	-9	23	3
N#C/C(N=Nc1ccccc1O)=N\Nc1ccccc1O	4	10	16*	-12	25	1
COc1cc(NC(=S)N2CCN(C/C=C/c3ccccc3)CC2)cc(OC)c1	18	-12	2	9	-7	-9
COc1ccc(CNC(=O)c2cnn3c(C(F)F)cc(C)nc23)cc1OC	-5	26*	4	5	-7	4
CCOC(=O)COc1nc(-c2ccc(Cl)cc2)cc(-c2ccco2)c1C#N	10	3	12	8	-3	2
O=C(OCCCOC(=O)c1cc[n+]([O-])cc1)c1cc[n+]([O-])cc1	-20	7	0	26*	-6	3
